IMPase Li inh – IMPase inhibition in cells with lithium potentiation; actives 0.35% (n = 210,000); CHO-M1 cells, IP1 TR-FRET (IP-One), carbachol + lithium; AID 1457; Potency, µM (titrated, usually from 59.4 µM), inactives show at the top dose activity, negative = IMPase inhibition, usual class: inhibitors; active = well fitted curve in the direction sought with a large enough effect; inconclusive = small, poorly fitted or top-dose-only effect, or another doubt; inactive = no such curve, though single readings can be large; an effect the other way counts as inactive or inconclusive;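 also: IP1 builds up when IMPase is blocked and the TR-FRET signal falls; potency is read from the fitted curve at half-maximal effect; plate controls were basal vehicle for no effect and high inhibitor control for full effect; nearly all actives have a fitted effect of over 50% in size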
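Test compounds were applied to CHO-M1 cells previously cultured for 16–30 h at 2000 per well. A small lithium amount accompanied them; after 30 min at 37C, IP1 was quantified by TR-FRET.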
PNC inhibitor – inhibitors of perinucleolar compartment assembly. PC3M PTB-GFP, PNC prevalence imaging, 16 h; active compounds read low. activity change (PNC), negative = inhibition, % at 10 µM. actives 3.1% (n = 140,000). AID 2417;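 active = readout at or below -70, meaning at least 70% loss of cells showing the perinucleolar compartment, a nuclear body marking cancer cells; inconclusive = readout between -30 and a set limit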;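 also: plate controls were DMSO wells for no effect and camptothecin positive control wells for full effect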
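Read-out is percentage of cells bearing a perinucleolar compartment, from automated 20x imaging of fixed, Hoechst-stained PC3M PTB-GFP cells. Cells were seeded 4 h, then exposed 16 h to compound (23 nl of library stock) in duplicate plates.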
12-hLO inh – blocks human 12-lipoxygenase activity | actives 0.12% (n = 150,000) | P18054 | Potency, µM (series often up to 57.1 µM), for inactives: at the highest dose activity change, negative = inhibition, actives largely listed as inhibitors | purified 12-hLO, xylenol orange hydroperoxide absorbance | AID 1452; active = well fitted curve in the direction sought with a large enough effect; inconclusive = small, poorly fitted or top-dose-only effect, or another doubt; inactive = no such curve, though single readings can be large; an effect the other way counts as inactive or inconclusive; also: potency is read from the fitted curve at half-maximal effect; nearly all actives have a fitted effect of over 55% in size
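Purified human 12hLO (150 nM), preincubated 15 min with compound, then 40 uM arachidonic acid for 30 min, room temperature, Hepes pH 7.0 with 0.01% Triton X-100. Hydroperoxide detected by ferrous iron/xylenol orange; 573/405 nm absorbance ratio gives reaction progress.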
HPGD inh – HPGD (human) dehydrogenase inhibition; P15428; purified HPGD, NADH fluorescence kinetic, PGE2 substrate; Potency, µM, inactives show at the top dose activity change, negative = inhibition, hits mostly inhibitors; actives 4.3% (n = 150,000); also: potency is read from the fitted curve at half-maximal effect
Target sequence (P15428 whole entry, looked up): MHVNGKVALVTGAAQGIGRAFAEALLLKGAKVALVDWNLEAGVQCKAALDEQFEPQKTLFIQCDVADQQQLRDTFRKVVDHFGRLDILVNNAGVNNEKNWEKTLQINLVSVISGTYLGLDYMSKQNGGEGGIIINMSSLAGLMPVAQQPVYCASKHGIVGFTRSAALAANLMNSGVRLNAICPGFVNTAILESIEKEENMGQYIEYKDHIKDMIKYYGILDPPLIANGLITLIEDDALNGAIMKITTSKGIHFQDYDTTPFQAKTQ
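20 nM HPGD preincubated 15 min at room temperature with compound in 50 mM Tris-HCl pH 8, 0.01% Tween 20. Started with 1 mM NAD+ and 30 uM prostaglandin E2; NADH fluorescence (360/450 nm) read 5 times over 30-s intervals, last minus first.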
IMPase inh – IMPase inhibition in cells | P97697 | CHO-M1 cells, IP1 accumulation, HTRF TR-FRET ratio | inhibition (IP1 accumulation), % at 46.1 µM | 120,000 tested, under 10 active; active = well fitted curve in the direction sought with a large enough effect in the signal ratio, not every such curve was filed as active; inconclusive = small, poorly fitted or top-dose-only effect, or a change in a side signal; inactive = no such curve, though single readings can be large or run the other way; the % refers to the signal ratio;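 also: cells stimulated with carbachol in lithium chloride buffer; plate controls were DMSO basal wells for no effect and reference inhibitor wells for full effect; higher means more IMPase inhibition seen as more IP1 and lower FRET ratio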
Target sequence (P97697 whole entry, looked up): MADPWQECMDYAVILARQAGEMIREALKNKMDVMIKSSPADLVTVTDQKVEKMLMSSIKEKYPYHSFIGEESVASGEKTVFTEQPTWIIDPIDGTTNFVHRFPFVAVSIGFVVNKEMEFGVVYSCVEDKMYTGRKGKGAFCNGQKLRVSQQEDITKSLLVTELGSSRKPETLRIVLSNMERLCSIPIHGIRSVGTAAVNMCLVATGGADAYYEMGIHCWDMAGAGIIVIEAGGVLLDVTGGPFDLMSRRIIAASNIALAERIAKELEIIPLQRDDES
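In this qHTS, compounds (final up to 46 uM) act on CHO-M1 cells that are then activated through the M1 receptor with carbachol, in pH 7.4 buffer containing 50 mM LiCl, for 30 min. IP1 accumulation is quantified by the IP-One immunoassay.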
ALDH1A1 block – inhibitors of human aldehyde dehydrogenase 1A1; Purified ALDH1A1, NADH fluorescence, propionaldehyde substrate; P00352; Potency, µM (titrated, usually from 75.3 µM), inactives show at the top dose activity, negative = inhibition, actives largely listed as inhibitors; actives 7.3% (n = 220,000);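 also: potency is read from the fitted curve at half-maximal effect; plate controls were no enzyme wells and a reference inhibitor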
The depositor's hits bear a star; ? = inconclusive; nt = not tested or not shown; [ ] = another dose, or the depositor's remark. Compounds with a hit are over-represented: about 11% of the library has one in this group of screens. Unless noted, calls follow the shape of the dose curve; as a rule, active = well fitted inhibition curve with a large enough effect (not every such curve was filed as active); inconclusive = small, poorly fitted or top-dose-only effect, or another doubt; inactive = no such curve, though single readings can be large or run the other way. Unless noted, % is scaled to controls: 0 for no effect and ±100 for the full control effect.

SMILES	IMPase Li inh	PNC inhibitor	12-hLO inh	HPGD inh	IMPase inh	ALDH1A1 block
CC(=O)c1cccc(NC(=O)CSc2ccc(-c3ccc4c(c3)OCO4)nn2)c1	8.8%	25.3	-3.0%	-5.0%	nt	0.7%
Cc1ccc(C)c(-n2nnnc2SCC(=O)c2ccc3c(c2)NC(=O)CO3)c1	?	-11.3	-25.2%	-26.9%	-8.2	0.631µM*
COCCNC(=O)CSc1nnc(-c2ccccc2)c(-c2ccccc2)n1	-0.6%	nt	nt	nt	nt	22.4µM*
O=C(O)CCN1C(=O)c2ccc(NC(=O)CSc3ccccc3)cc2C1=O	-3.6%	-25.8	-3.7%	20µM*	-12.5	?
CC(=O)OCC(=O)[C@@]1(O)CCC2C3CCC4=CC(=O)C=CC4(C)C3C(O)C[C@]21C (stereo not given in full)	5.8%	nt	-1.9%	-6.3%	nt	-8.6%
COc1ccc2c(c1)[n+]([O-])c(/C(C)=N/NC(N)=S)c(C)[n+]2[O-]	nt	nt	3.4%[11.4 µM]	nt	nt	nt
Cc1ccccc1-c1cncnc1NCc1ccccc1	21.5%	nt	nt	nt	nt	?
NC(=S)N=Nc1c(O)n(Cc2ccc(F)cc2)c2ccccc12	nt	49.7	2.2%	nt	-2.7	1.41µM*
O=C(c1ccco1)N1CCC2(CC1)CN(c1ccccc1)C2	-6.0%	nt	-4.7%	-7.9%	nt	14.1µM*
CC1(C)C(OC(=O)CCC(=O)O)CC[C@]2(C)C1CC[C@@]1(C)C2C(=O)C=C2[C@@H]3C[C@@](C)(C(=O)O)CC[C@]3(C)CCC21C (stereo not given in full)	-12.3%	nt	-2.8%	-1.6%	nt	-0.3%
CC(/C=C/c1ccc(N(C)C)cc1)=N\N=C1\NC(=O)CC(C(=O)Nc2ccccc2)S1 (stereo not given)	0.4%	49.5	2.6%	-15.4%	nt	?
CC(=O)NCCNc1nc(-c2ccc3c(c2)OCO3)nc2ccccc12	7.9%	nt	nt	nt	nt	?
COC1CCC(C(=O)c2ccc3nc4c(cc3c2)CCCO4)CC1 (stereo not given)	-4.4%	nt	-1.0%	-13.4%	nt	-4.1%
COc1cc2c(cc1NC(=O)CSc1nc3cc(Cl)ccc3s1)oc1ccccc12	-3.6%	?	4.3%	-9.5%	nt	-5.5%
O=C(c1cc(C2CC2)on1)N1CCN(c2ccccc2)CC1	15.1%[38.3 µM]	9.7	-7.5%	-23.8%	11.9	28.2µM*
COc1ccc(-n2c(=O)c3ccccc3n(Cc3cccc(C)c3)c2=O)cc1OC	-3.9%	nt	nt	nt	nt	5.1%
COc1ccc2c(c1)-c1nc(/N=C/c3ccccc3O)sc1CC2	-1.4%	23.3	-7.6%	-13.6%	nt	28.2µM*
CCOc1cc(/C=C2\SC(=N)N(c3nonc3N)C2=O)ccc1OCC(N)=O	-9.2%	17.1	5.3%	12.6µM*	-9.4	-18.2%
O=[N+]([O-])c1ccc(Nc2nc(NCCO)nc(N3CCCC3)n2)cc1	8.5%	nt	nt	nt	nt	1.58µM*
Cc1ccc(NC(=O)CN2CCC(NC(=O)C3CCCCC3)CC2)c(Br)c1	3.7%	1.5	3.3%	-0.2%	0.7	0.7%
CCC(N)(C(=O)O)c1ccc(C(=O)O)cc1 (stereo not given)	-4.1%	nt	nt	nt	nt	2.3%
O=C(Cn1sc2ccccc2c1=O)NC12CC3CC(CC(C3)C1)C2	29.3%[38.3 µM]	18.4	7.94µM*	0.316µM*	-3.8	0.0708µM*
O=[N+]([O-])c1cc(/C=N/n2c(-c3cccnc3)n[nH]c2=S)ccc1Cl	3.4%	-12.0	-3.4%	3.98µM*	7.5	2µM*
CNC(=O)COC(=O)c1cc(SC)ccc1Cl	2.2%	nt	nt	nt	nt	4.7%
CC1CCN(C(=O)CSCc2ccc(Cl)cc2)CC1	-2.8%[38.3 µM]	4.5	-0.1%	-18.7%	-2.5	2.6%
SMILES	IMPase Li inh	PNC inhibitor	12-hLO inh	HPGD inh	IMPase inh	ALDH1A1 block
O=C(c1ccco1)N1CCN(C(=O)c2cccc3c2C(=O)N(Cc2cccnc2)C3)CC1	-4.7%[38.3 µM]	?	0.9%	-3.6%	3.1	?
CC(C)OC(=O)[C@H]1O[C@H](CCCCOCc2ccccc2)[C@@H](C)[C@H]2O[C@H]21	18.0%	nt	nt	-5.0%	nt	0.9%
Cc1ccccc1OCc1nc2ccccc2c(=O)n1/N=C/c1c[nH]c2ccccc12	11.0%	-123.3*	2.3%	-3.4%	nt	0.6%
COc1ccc(C(=O)COC(=O)c2ccc(NC(=O)c3ccccc3)cc2)cc1	11.2µM*	-1.0	4.2%	?	7.9	?
CCCCC/C=C\C/C=C\C/C=C\C/C=C\CCCC(=O)O[C@@H](CO)COC(=O)CCCCCCCCCCCCCCCCC	1.7%	nt	0.1%	-2.5%	nt	-2.4%
CCOc1ccc(S(=O)(=O)NCc2ccco2)c2ccccc12	1.4%[38.3 µM]	11.9	?	?	4.3	14.1µM*
O=C(CC(=O)c1cc(Cl)ccc1O)c1ccccc1	11.5%[38.3 µM]	?	-23.4%	25.1µM*	1.1	10.7%
CC1(C)CC(=O)C2=C(C1)OC(N)=C(C#N)C2C#Cc1ccccc1 (stereo not given)	10.0%[38.3 µM]	-16.5	-11.0%	12.6µM*	-3.6	1µM*
COc1ccc(OC)c(NC(=O)Cc2c(C(=O)O)n(C)c3ccc(C)cc23)c1	nt	nt	nt	nt	8.3	nt
Fc1ccc(N2N=C(c3cccs3)CC2c2ccccc2)cc1 (stereo not given)	10µM*	nt	nt	nt	nt	?
O=C(COc1cc(=O)n2c(n1)SCCC2)c1ccccc1	-11.7%[38.3 µM]	-3.9	-2.5%	15.8µM*	5.7	14.1µM*
C/C(Cl)=C\Cn1c(O)c(N=NC(N)=S)c2cc(Br)ccc21	29.7%	nt	nt	nt	nt	0.447µM*
Cc1ccc(Nc2nc(N)nc(CN3CCN(Cc4ccc5c(c4)OCO5)CC3)n2)cc1C	8.8%	nt	nt	nt	nt	7.94µM*
COc1ccccc1OCC(=O)Nc1ccc(N2CCCCC2)cc1	15.6%	nt	nt	nt	nt	-12.8%
COC(=O)CCCC1=CC2=CC(=O)C(C)(OC(=O)c3cccs3)C(=O)C2=CN1C(CO)CO (stereo not given)	2.3%	nt	2.0%[11.4 µM]	1.8%	nt	-1.4%[13.5 µM]
O=C(Cn1cnc2c(nnn2Cc2ccccc2)c1=O)c1ccccc1	10.2%	-8.7	-0.3%	22.4µM*	-6.4	-16.3%
O=C(NCc1ccco1)c1ccc(COc2ccc(Cl)cc2)cc1	-12.4%	-17.2	3.1%	-23.6%	nt	-5.7%
Cc1csc2ncc(C(=O)Nc3ccc4c(c3)OCCO4)c(=O)n12	?	34.9	-2.8%	99.5%	-0.7	8.91µM*
Cc1ccc(C)c(NC(=S)c2ccc3ccccc3n2)c1	20.1%	-24.3	-5.5%	-3.8%	nt	4.5%
c1ccc(-n2c(SCc3nc(-c4cccs4)no3)nnc2-c2ccco2)cc1	32.2%[38.3 µM]	?	-17.6%	31.6µM*	21.0	7.08µM*
O=C(Cn1cnc2c(nnn2Cc2ccc(Cl)cc2)c1=O)c1ccccc1	-13.3%	nt	nt	nt	nt	?
CCCC=O	6.6%	nt	-0.5%	-11.2%	nt	3.55µM*
